Results published in ChEMBL document CHEMBL1201862, “PubChem BioAssay data set” (2004).
Out of some 400,000 compounds screened, about 2,100 (0.53%) were called active. Roughly 14% stayed inconclusive and do not appear here. How the calls were made is not given here. The sample as a whole holds a higher share of actives than the screen did.

biological target: Ataxin-2 (Homo sapiens) (UniProt Q99700); experiment: qHTS for Inhibitors of ATXN expression.; type: functional
Sequence (Q99700 whole entry): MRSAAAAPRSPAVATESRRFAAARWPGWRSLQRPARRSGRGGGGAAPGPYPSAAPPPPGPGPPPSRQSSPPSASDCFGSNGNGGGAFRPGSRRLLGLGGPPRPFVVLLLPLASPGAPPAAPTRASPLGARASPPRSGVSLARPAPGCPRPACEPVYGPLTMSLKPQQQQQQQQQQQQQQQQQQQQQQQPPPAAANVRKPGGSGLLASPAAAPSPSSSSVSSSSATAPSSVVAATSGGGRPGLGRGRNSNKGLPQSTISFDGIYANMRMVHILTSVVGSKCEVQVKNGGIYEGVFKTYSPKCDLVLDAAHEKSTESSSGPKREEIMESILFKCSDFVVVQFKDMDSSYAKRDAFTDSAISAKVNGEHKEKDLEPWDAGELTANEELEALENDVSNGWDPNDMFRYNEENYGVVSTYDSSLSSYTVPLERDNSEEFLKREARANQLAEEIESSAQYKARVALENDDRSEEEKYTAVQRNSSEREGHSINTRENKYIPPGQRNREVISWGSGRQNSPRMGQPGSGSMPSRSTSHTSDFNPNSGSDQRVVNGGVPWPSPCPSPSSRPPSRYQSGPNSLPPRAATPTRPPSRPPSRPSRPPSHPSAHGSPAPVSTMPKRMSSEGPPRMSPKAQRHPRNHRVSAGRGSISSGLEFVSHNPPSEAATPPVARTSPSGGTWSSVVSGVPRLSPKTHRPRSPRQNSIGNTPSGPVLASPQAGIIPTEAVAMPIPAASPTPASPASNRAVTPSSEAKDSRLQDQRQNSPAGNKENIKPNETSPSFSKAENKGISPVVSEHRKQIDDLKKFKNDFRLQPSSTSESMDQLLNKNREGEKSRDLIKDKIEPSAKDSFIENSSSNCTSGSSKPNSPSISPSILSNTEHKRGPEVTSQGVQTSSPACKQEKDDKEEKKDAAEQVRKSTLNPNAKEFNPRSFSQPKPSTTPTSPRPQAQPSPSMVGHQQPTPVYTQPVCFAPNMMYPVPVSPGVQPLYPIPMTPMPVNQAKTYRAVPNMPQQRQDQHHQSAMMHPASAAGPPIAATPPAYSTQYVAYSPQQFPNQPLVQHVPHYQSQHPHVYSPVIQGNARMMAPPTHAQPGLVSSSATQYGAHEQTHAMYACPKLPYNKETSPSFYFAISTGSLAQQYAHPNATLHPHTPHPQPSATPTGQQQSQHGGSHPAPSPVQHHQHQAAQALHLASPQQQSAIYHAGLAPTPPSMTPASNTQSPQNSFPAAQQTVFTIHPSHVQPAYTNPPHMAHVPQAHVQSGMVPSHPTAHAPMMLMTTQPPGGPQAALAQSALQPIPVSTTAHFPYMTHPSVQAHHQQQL

| Compound | Potency |
| --- | --- |
| CC(=O)c1c(C)[nH]c(C(=O)CN2C(=O)NC(C)(CCC(C)C)C2=O)c1C (stereo unspecified) | inactive |
| COCOCCn1cc(CN2CCS(=O)(=O)N(Cc3ccc(-c4ccccc4)cc3)C(CC(C)C)C2=O)nn1 (stereo unspecified) | 39.8 µM (active) |
| CCN(CC)C(=O)C1=C(C)N(Cc2ccc(C(C)(C)C)cc2)C(=O)C(CC(=O)NCCCCc2ccccc2)C1 (stereo unspecified) | 35.5 µM (active) |
| N#C/C(=C(/O)C(Cl)(Cl)Cl)c1nc2ccccc2[nH]1 | inactive |
| COC(=O)c1sc(-c2ccc(Cl)cc2)cc1NC(=O)/C=C/C(=O)O | 28.2 µM (active) |
| CC1(C)CC(=O)C2=C(C1)N1C(=C(C#N)C2c2ccc(Cl)cc2)N=C(N)c2ccccc21 (stereo unspecified) | 22.4 µM (active) |
| COc1ccc(N2CCN(C(=O)COC(=O)CCc3ccccc3)CC2)cc1 | inactive |
| Cc1ccc(N2C(=O)c3[nH]nc(-c4ccc(Cl)cc4)c3C2c2ccc(F)cc2)cc1 (stereo unspecified) | 39.8 µM (active) |
| Cc1cccc(NC(=O)CN(C)C(=O)Cc2ccc(-c3ccccc3)cc2)c1C | inactive |
| Nc1ccccc1SC(CC(=O)c1ccccc1)c1cccc([N+](=O)[O-])c1 (stereo unspecified) | 2.82 µM (active) |
| COCOCCn1cc(CN2CCS(=O)(=O)N(Cc3ccc(-c4ccc(Cl)c(Cl)c4)cc3)C(C)C2=O)nn1 (stereo unspecified) | 22.4 µM (active) |
| Cc1cc(=O)oc2c(CN3CC(C)OC(C)C3)c(O)c(Cl)cc12 (stereo unspecified) | inactive |
| CCOC(=O)c1nc(Nc2ccccc2CC)c2ccccc2n1 | inactive |
| CCCCOc1ccc(C(=O)C(CN2CCOCC2)c2ccccc2)cc1 (stereo unspecified) | 39.8 µM (active) |
| COCCCn1c(=N)c(C(=O)NCc2ccco2)cc2c(=O)n3cccc(C)c3nc21 | inactive |
| COc1cc(C2C=C(c3cccs3)Nc3ncnn32)cc(OC)c1OC (stereo unspecified) | inactive |
| CCOc1cc(/C=N/NC(=O)Nc2ccccc2)ccc1O | inactive |
| O=[N+]([O-])c1cccc(Nc2c3ccccc3nc3ccccc23)c1 | inactive |
| COc1ccc(OC)c2sc(NC(=O)c3ccc(Cl)s3)nc12 | inactive |
| Cc1ccc(-c2nnc(Nc3ccc4c(c3)OCO4)c3ccccc23)cc1S(=O)(=O)NC(C)C | inactive |
| O=C(O)c1ccccc1N(c1ccccc1)c1ccccc1 | inactive |
| O=C(O)c1c2c(nc3ccc(Cl)cc13)CCC2 | inactive |
| CCCCn1c(SCCN2CCCCC2)nc2c1c(=O)n(C)c(=O)n2C | inactive |
| CC(C)=CCN1CCN(Cc2cccc3nonc23)CC1CCO (stereo unspecified) | inactive |

| Compound | Potency |
| --- | --- |
| Cc1cc(-c2sccc2Br)nc(-n2cccc2)n1 | inactive |
| C=CCC[C@@H](Cc1ccc(F)cc1)C(=O)OC[C@@H](Cc1c[nH]c2ccccc12)NC(=O)[C@H](CC=C)CC(=O)N(CCO)Cc1ccccc1 | 22.4 µM (active) |
| CC(=O)N1CCc2c(sc3nc(SCC(C)C)n(-c4ccc(C)c(Cl)c4)c(=O)c23)C1 | 25.1 µM (active) |
| Cc1ccc(S(=O)(=O)N(CCCO)CC(O)CON=C2c3ccccc3-c3ccccc32)cc1 (stereo unspecified) | 20 µM (active) |
| COc1ccc(-c2cc3ccc(OC(C)C(=O)O)cc3oc2=O)cc1 (stereo unspecified) | inactive |
| COc1ccc2c(c1)CCCC21SC(NC(C)=O)=NN1C(C)=O (stereo unspecified) | inactive |
| Cc1nc(Cl)c2c(n1)N=C1CCCC(O)=C1O2 | inactive |
| C[n+]1c(/C=C/c2ccc(O)cc2)ccc2ccccc21 | 26.7 µM (active) |
| Cc1cc(N2CCN(C)CC2)nc2ccc(NC(S)=NCCN3CCc4ccccc4C3)cc12 | 28.2 µM (active) |
| COc1ccc(-c2csc(-c3cc4ccccc4oc3=N)n2)cc1 | inactive |
| COc1ccccc1CNC(=O)C(C)Sc1ccc(C)cc1 (stereo unspecified) | inactive |
| O=C1S/C(=C\c2ccc(O)c([N+](=O)[O-])c2)C(=O)N1c1ccccc1Cl | 33.6 µM (active) |
| CCCCNc1c(-c2ccc(SC(C)CC)cc2)nc2cnccn12 (stereo unspecified) | inactive |
| N#Cc1nc(-c2cccc3ccccc23)oc1NCC1CCCO1 (stereo unspecified) | inactive |
| C=CCn1c(SCCN2C(=O)c3ccccc3C2=O)nc2scc(-c3ccc(F)cc3)c2c1=O | inactive |
| CC(C)C[C@@H](CN1CCC[C@H]1CN1C(=O)C(=O)NC[C@@H]1Cc1ccccc1)N1C[C@H](Cc2ccccc2)N(CC2CCCCC2)C(=O)C1=O | 35.5 µM (active) |
| Cc1cccc(-c2ccc3[nH]c4c(c3c2)CCN2C[C@@H]([C@H](C)O)[C@@H](N(C)C(=O)Nc3ccc(F)cc3)C[C@@H]42)c1 | 25.1 µM (active) |
| COCCCn1c(=N)c(C(=O)NCc2cccnc2)cc2c(=O)n3cc(C)ccc3nc21 | inactive |
| CC(=O)c1ccccc1NC(=O)COC(=O)CN1C(=O)C2CCCCC2C1=O (stereo unspecified) | inactive |
| CCOC(=O)Nc1c2ccccc2nc2ccccc12 | inactive |
| COc1ccc(NC(=O)CSc2c3c(nc4ccccc24)CCCC3)c(OC)c1 | 39.8 µM (active) |
| CC(=O)Oc1ccccc1C(=O)C=Cc1cccc([N+](=O)[O-])c1 | 39.8 µM (active) |
| O=C(N/N=C/c1c(O)ccc2ccccc12)c1ccc(Br)o1 | inactive |
| COC(=O)c1cc(=O)n(Cc2ccco2)/c(=N/c2ccc(F)c(Cl)c2)s1 | 3.16 µM (active) |

| Compound | Potency |
| --- | --- |
| CCc1nc2c(OCCC3CCCCC3)cccn2c1N(C)C(=O)C(C)C | 35.5 µM (active) |
| O=C(/C=C/c1ccc(S(=O)(=O)N2CCOCC2)cc1)NCCCn1ccnc1 | inactive |
| Nc1nc(Sc2ccc([N+](=O)[O-])c3nonc23)c2nc[nH]c2n1 | 22.4 µM (active) |
| Cc1cc2c(cc1C)NC(CC(=O)Nc1ccccc1SC(F)(F)F)C(=O)N2 (stereo unspecified) | inactive |
| CCOc1ccc(N2C(=O)/C(=C\NNc3nnc(C)c(O)n3)c3ccccc3C2=O)cc1 | inactive |
| O=C(Nc1cc(Cl)ccc1N1CCOCC1)c1cc2ccccc2o1 | inactive |
| Cc1cc(=O)oc2cc3c(cc12)OCCN3 | inactive |
| O=C(Nc1ccc(F)cc1)c1cccc2ccccc12 | inactive |
| Cc1cc(C)c(CN2CCN(CCCn3cnc(C(=O)Nc4ccc(C)c(C)c4)n3)CC2)c(C)c1 | 35.5 µM (active) |
| Oc1ccc2nnc3c(Br)cnn3c2c1 | inactive |
| NC(=O)c1ccc(NC(=O)c2cc(S(=O)(=O)N3CCCCC3)ccc2N2CCOCC2)cc1 | inactive |
| O=C1c2cccc3c(O)ccc(c23)C(=O)N1Cc1ccco1 | inactive |
| COc1cc(C2CC(=O)N(Cc3ccc(F)cc3)c3ccccc3S2)cc(OC)c1OC (stereo unspecified) | 28.2 µM (active) |
| CCOCCCn1c(=N)c(C(=O)NCc2ccco2)cc2c(=O)n3ccccc3nc21 | inactive |
| COc1ccc(OC)c(/C=C/C(=O)Nc2ccc(C(=O)OCCC(C)C)cc2)c1 | inactive |
| O=C(c1cc2cc(Br)ccc2s1)N1CCOCC1 | inactive |
| CC1CCC(NC(=O)CN2C(=O)C3CC=CCC3C2=O)CC1 (stereo unspecified) | inactive |
| CC[C@H](C)/C=C(C)/C=C/C1=CC2=CC(=O)[C@]3(C)OC(=O)[C@@H](C(C)=O)[C@@H]3C2=CO1 | inactive |
| N#Cc1c(N)n(CCc2ccc(F)cc2)c2nc3ccccc3nc12 | inactive |
| COC1=C(OC)C(=O)C(Sc2ccc3ccccc3c2)=CC1=O | 33.6 µM (active) |
| Cc1ccc(-c2cc(C(=O)NN3CCOCC3)c3cc(Br)ccc3n2)o1 | inactive |
| COc1ccc(C[C@H]2CN3C(=NC[C@@H]3Cc3ccc(O)cc3)N2CCNC(=O)c2ccc(C)c(Br)c2)cc1 | 39.8 µM (active) |
| CN(C)CC(O)CN(c1ccccc1)c1ccccc1 (stereo unspecified) | inactive |
| CCN(CC)c1ccc2c(C)c(CO)c(=O)oc2c1 | inactive |

| Compound | Potency |
| --- | --- |
| Cc1ccc(C(=O)CC(=O)c2ccccc2C)c(O)c1 | inactive |
| C=CC[C@H](CC(=O)N(CCO)Cc1ccccc1)C(=O)N[C@H](COC(=O)[C@@H](CC=C)Cc1ccc(F)cc1)Cc1ccccc1 | 22.4 µM (active) |
| CN(C)CCNC(=O)c1cccc(-c2cnc3c(NC=O)cc(-c4ccc(F)cc4)cn23)c1 | 35.5 µM (active) |
| CC(=O)N(Cc1ccccc1)c1ncc2c(n1)c(=O)c(C#N)c1ccccn12 | inactive |
| COc1ccc(C2C(C(=O)c3ccco3)=C(O)C(=O)N2c2nnc(C)s2)cc1 (stereo unspecified) | inactive |
| O=C(/C=C\Nc1ccccc1Br)c1ccc2c(c1)OCO2 | inactive |
| CCCCCC(=O)N1C[C@@H](n2cc(-c3ccc(F)cc3)nn2)[C@H](O)C[C@@H]1c1ccc(Cl)cc1 | 31.6 µM (active) |
| COc1cc(OC)c(NC(C)C(=O)NCc2ccccc2)cc1Cl (stereo unspecified) | inactive |
| CCn1nc(NC(=O)Cc2ccc(OC)cc2)c2cc3cccc(C)c3nc21 | inactive |
| C=CCN=C(S)Nc1ccc(C(N)=O)cc1 | inactive |
| CC(C)Cn1c(SC(C)C(=O)NCC2CCCO2)nc2ccc(Cl)cc2c1=O (stereo unspecified) | inactive |
| N=C(NOC(=O)COc1ccc(Br)cc1Cl)c1ccncc1 | inactive |
| Cc1cc(Oc2nc3c(C)cccn3c(=O)c2/C=C(\C#N)S(=O)(=O)c2ccccc2)ccc1Cl | 39.8 µM (active) |
| Cc1ccc(C(=O)Nc2nc3n(n2)C(c2ccc(F)cc2)C=C(c2ccccc2)N3)cc1 (stereo unspecified) | inactive |
| O=C(O)c1ccc(CP(=O)(c2ccccc2)c2ccccc2)cc1 | inactive |
| Cc1cccc(OCc2nnc(SCC(=O)O)n2-c2ccccc2)c1 | 39.8 µM (active) |
| CO/C(O)=C1\C(C)=NC2=C(C(=O)CC(C)(C)C2)C1c1cnn(C)c1C (stereo unspecified) | inactive |
| N#CC(C(=O)NCc1ccccc1)c1nc2ccccc2nc1N1CCCC1 (stereo unspecified) | inactive |
| COc1cc2c3nnc(-c4ccc(F)cc4)c-3cn(Cc3cccc(F)c3)c2cc1OC | inactive |
| O=C1/C(=C/c2cccc(F)c2)Oc2cc(O)ccc21 | inactive |
| COc1cc(/C=C/c2onc(C)c2[N+](=O)[O-])cc(OC)c1OC | inactive |
| Cc1cccc(OCc2n(C)c3ccccc3[n+]2CC(=O)OC2CC(C)CCC2C(C)C)c1 (stereo unspecified) | 35.5 µM (active) |
| COC(=O)C=C1CCC2C3CCC4=CC(=O)C(Br)CC4(C)C3C(=O)CC12C (stereo unspecified) | 31.6 µM (active) |
| COc1ccc(S(=O)(=O)N(C)C)cc1NC(=O)CCNC(=O)c1ccco1 | inactive |
